Reference: the supplement of paper PMC4683952
Where a name gives a salt, the structure may show the parent alone. About 50 (4%) of roughly 1,200 compounds showed activity. Cut-off read from the data, not from the text of the source: all actives reach 1.3 or more but so do some inactives. What follows is part of a selection rich in actives, with near analogues and random picks from the rest.

test system: Lgr5 (MarsCy1-Lgr5-EGFP, U2OS); assay: cell-surface Lgr5 expression (SCi1 fluorescence, background-subtracted) relative to WT DMSO (fold of DMSO control); higher = more Lgr5 at the plasma membrane, active = hit call of the paper; details: U2OS MarsCy1-Lgr5-EGFP stable; treatment time: overnight; 16 µM; library: Johns Hopkins Clinical Compound Library

cell-surface Lgr5 expression, active:
CC1(C)O[C@@H]2C[C@H]3[C@@H]4CCC5=CC(=O)C=C[C@]5(C)[C@H]4[C@@H](O)C[C@]3(C)[C@]2(C(=O)CO)O1 1.44
C[C@]12C=CC(=O)C=C1CC[C@@H]1[C@@H]2[C@@H](O)C[C@@]2(C)[C@H]1CC[C@]2(O)C(=O)COP(=O)(O)O [Prednisolone 21-phosphate, disodium salt] 1.41
CCC(=O)[C@@]1(C)[C@H](C)C[C@H]2[C@@H]3CCC4=CC(=O)C=C[C@]4(C)[C@H]3[C@@H](O)C[C@@]21C [Rimexolone] 1.39
CCCCOc1ccc(CC(=O)NO)cc1 [Bufexamac] 1.82
CC1(C)O[C@@H]2C[C@H]3[C@@H]4CCC5=CC(=O)CC[C@]5(C)[C@@]4(F)[C@@H](O)C[C@]3(C)[C@]2(C(=O)CCl)O1 [Halcinonide] 1.71
CC(=O)OCC(=O)[C@@]1(O)CC[C@H]2[C@@H]3CCC4=CC(=O)C=C[C@]4(C)[C@@]3(Cl)[C@@H](Cl)C[C@@]21C [Dichlorisone acetate] 1.55
CC(=O)OCC(=O)[C@@]1(O)CC[C@H]2[C@@H]3CCC4=CC(=O)CC[C@]4(C)[C@@]3(F)[C@@H](O)C[C@@]21C 1.35
CCN(CC)CCOc1ccc2c(c1)C(=O)c1cc(OCCN(CC)CC)ccc1-2 [Tilorone dihydrochloride] 1.62

cell-surface Lgr5 expression, inactive:
NCCCC(N)(C(=O)O)C(F)F (racemic) 1.18
[Br-].[K+] [Potassium bromide] 0.93
CCOC(=O)[C@H](CCc1ccccc1)N[C@H]1CCc2ccccc2N(CC(=O)O)C1=O [Benazepril hydrochloride] 0.872
O=S(=O)(O)CCS [Mesna (2-Mercaptoethane Sulfonic Acid Sodium Salt)] 0.815
O=S(=O)(O)CCS [Mesna (2-Mercaptoethanesulfonic acid)] 0.844
O=P([O-])(O)O.[Na+] [Sodium phosphate monobasic] 1.11
[Na+].[O]=[Bi](=[O])[O-] [Sodium bismuthate] 0.965
CC1=C(C/C=C(\C)CCC[C@H](C)CCC[C@H](C)CCCC(C)C)C(=O)c2ccccc2C1=O [Vitamin K1 (Phylloquinone, phytonadione)] 0.865
NS(=O)(=O)c1cc2c(cc1C(F)(F)F)NC(Cc1ccccc1)NS2(=O)=O (configuration not stated) [Bendroflumethiazide] 1.02
CCCC(O)C(CC)CO (configuration not stated) [Ethohexadiol (2-Ethyl-1,3-hexanediol)] 1.04
Clc1ccc(CO/N=C(\Cn2ccnc2)c2ccc(Cl)cc2Cl)c(Cl)c1 [Oxiconazole nitrate] 0.871
O=[N+]([O-])c1ccc(/C=N/O)o1 [Nifuroxime] 0.992
O.[Al+3].[Al+3].[Cl-].[OH-].[OH-].[OH-].[OH-].[OH-] [Aluminum chlorohydrate] 0.754
Cc1onc(-c2ccccc2)c1C(=O)N[C@@H]1C(=O)N2[C@@H]1SC(C)(C)[C@@H]2C(=O)O [Oxacillin] 0.726
C[C@]12C=CC(=O)C=C1CC[C@@H]1[C@@H]2[C@@H](O)C[C@@]2(C)[C@H]1CC[C@]2(O)C(=O)COP(=O)(O)O [Prednisolone sodium phosphate] 1.25
C[C@H]1C[C@@H]2[C@H]([C@@H](O)C[C@@]3(C)[C@H]2CC[C@]3(O)C(=O)CO)[C@@]2(C)C=CC(=O)C=C12 [Methylprednisolone (6-alpha-Methylprednisolone)] 1.12
N[C@H]1C(O)O[C@H](CO)[C@@H](O)[C@@H]1O (some centres not stated) [Glucosamine] 1.06
c1ccc(Cc2nc3ccccc3[nH]2)cc1 [Bendazol (2-Benzylbenzimidazole)] 1.05
N=C(N)N1Cc2ccccc2C(O)C1 (configuration not stated) [4-Hydroxydebrisoquin] 1.07
Cc1cc2nc3c(=O)[nH]c(=O)nc-3n(C[C@H](O)[C@H](O)[C@H](O)COP(=O)(O)OP(=O)(O)OC[C@H]3O[C@@H](n4cnc5c(N)ncnc54)[C@H](O)[C@@H]3O)c2cc1C [Flavin adenine dinucleotide] 1.01
CCOc1ccc(NC(=O)CC(C)O)cc1 (configuration not stated) [Bucetin] 1.29
CCOc1ccc(NC(C)=O)cc1 [Phenacetin (acetophenetidin)] 1.24
Cc1c(C)c2c(c(C)c1O)CCC(C)(COc1ccc(CC3SC(=O)NC3=O)cc1)O2 (configuration not stated) [Troglitazone] 1.09
Oc1cccc(O)c1O [Pyrogallol] 1.15
Nc1ccn([C@@H]2CS[C@H](CO)O2)c(=O)n1 [Lamivudine] 0.724
COc1cc2c(cc1OC)C(=O)C(CC1CCN(Cc3ccccc3)CC1)C2 (configuration not stated) [Donepezil hydrochloride] 0.531
C[N+](C)(C)CCO.O=C([O-])CC(O)(CC(=O)O)C(=O)O [Choline dihydrogen citrate] 0.803
CCOC(=O)[C@H](CCc1ccccc1)N[C@@H](C)C(=O)N1Cc2ccccc2C[C@H]1C(=O)O [Quinapril] 1.13
O=C([O-])[O-].[Li+].[Li+] [Lithium carbonate] 0.278
N=C(N)NC(=N)NCCc1ccccc1 [Phenformin hydrochloride] 0.756
O=S(=O)([O-])[O-].[Fe+2] [Ferrous sulfate] 0.888
CCCCOc1cc(C(=O)OCCN(CC)CC)ccc1N [Benoxinate] 0.987
CCCOc1ccc(C(=O)OCCN(CC)CC)cc1N [Proparacaine] 1.22
Cl.Cl.NCCN [Ethylenediamine dihydrochloride] 1.05
